# Measured values as given in article PMC4242493, “Sequence specificity incompletely defines the genome-wide occupancy of Myc”.
# Whole data set: some 33,000 sequences, median “normalized occupancy” near 0.075, cut for the highest 2% near 0.095. The list comes from a sample in which the highest values are over-represented; it also holds similar and randomly drawn sequences.
# Molecular target: MaxL homodimer (Homo sapiens, UniProt P61244 1-160)
# Test: universal protein-binding microarray (PBM); PBS-based mixture, 10 nM His-tagged protein dimer, 2% milk, 200 ng/uL BSA, 50 ng/uL salmon testes DNA, 0.02% TX-100; detection with Alexa 488 anti-His antibody;; high values mean tight binding
# Conditions: protein: recombinant; tags: C-terminal His-tag (pET21a); chain copies: 2; dsDNA, one strand shown
# Summary of the method: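 Each 8-mer received a fluorescence intensity from GenePix 4400A scans of Agilent 4 x 44 K 'all 10-mer' universal arrays. Those arrays had been incubated with His-tagged protein dimer at 10 nM, and the bound protein was marked with a fluorophore-conjugated anti-His antibody at 10 ng/μL. Binding occupancy is the intensity scaled to that of the highest-ranked sequence word.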
# MaxL homodimer, sequence (P61244 whole entry): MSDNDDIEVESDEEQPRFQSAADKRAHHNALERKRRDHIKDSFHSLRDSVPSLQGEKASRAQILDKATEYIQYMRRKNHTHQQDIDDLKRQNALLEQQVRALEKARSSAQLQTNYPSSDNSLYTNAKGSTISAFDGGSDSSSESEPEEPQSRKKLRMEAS
row,Sequence,binding signal [normalized occupancy]
1,CATGCTCC,0.105
2,ACATGTCC,0.0918
3,AAATGCGG,0.0791
4,CAACGCTA,0.0734
5,CTCAAGTC,0.0771
6,CGCCTCTC,0.0756
7,ACCATGCC,0.0954
8,CGTAACGC,0.0778
9,ATGTGACA,0.0901
10,CCGTGCCA,0.0772
11,ACGCTGTA,0.0841
12,GTTCGTAA,0.0774
13,AAACGCGG,0.0761
14,GGGACCAC,0.078
15,CAAATGCC,0.0743
16,GATCCGCA,0.0769
17,CATCTGTC,0.0856
18,ATGGCTCA,0.0798
19,CGTGGGAA,0.089
20,CAGCGTGG,0.129
21,GATGCCCC,0.0764
22,ATGTGCAA,0.0875
23,TCTTTCAA,0.0757
24,CACGTTAG,0.105
25,CAAGCGTG,0.104

row,Sequence,binding signal [normalized occupancy]
1,ATAATGTG,0.095
2,GTGAATAA,0.0848
3,CACATACG,0.0784
4,AGGCATGA,0.091
5,CACGCTAA,0.0891
6,AAGGGGAC,0.0746
7,AAAGGTGT,0.0816
8,GACGTGGC,0.0846
9,ACATCACG,0.0884
10,CATGCGCG,0.11
11,CCTTAACA,0.0794
12,ATTATGTA,0.0828
13,ACCATGTG,0.225
14,ATTACCTA,0.0784
15,CACGTGTA,0.536
16,AAGGCATA,0.0742
17,GACGTTTA,0.0757
18,CAGGCGGG,0.0747
19,ATACTGGC,0.0812
20,CAATGCTC,0.0774
21,CGCGCGAG,0.0787
22,CTGCACGA,0.0824
23,CATATGTC,0.0943
24,CACATCTG,0.0871
25,AGGCGTTA,0.0751

row,Sequence,binding signal [normalized occupancy]
1,CTTAAGCA,0.077
2,CATGTTTA,0.0975
3,AACATCCA,0.0849
4,CAAGTGGG,0.0807
5,GGCCACGA,0.0815
6,AACATGCA,0.0927
7,CGCGGGAC,0.0733
8,GCGCATGA,0.0897
9,GATGTGCA,0.0814
10,AGGTGGAA,0.0722
11,GACGCTGC,0.0724
12,CGTACACA,0.0813
13,ACATCGTA,0.0832
14,TGCCAAAA,0.0792
15,GAACATAC,0.0829
16,CATGTGTA,0.131
17,AACGCTGA,0.0816
18,AAATGTAA,0.0834
19,AACGCGTT,0.0813
20,ATACCTGC,0.0811
21,CATGGCTC,0.09
22,GTCAGCAC,0.0806
23,CACCATGC,0.108
24,CGTGGTTC,0.0858
25,ACAATGTG,0.0995

row,Sequence,binding signal [normalized occupancy]
1,CGATGCTC,0.0773
2,CTGCGTGA,0.0818
3,GCGAACTA,0.0739
4,CTCCCGAA,0.0776
5,AACACATA,0.0823
6,AAGTGATG,0.0756
7,GTTCCCTA,0.0721
8,AGCATGAT,0.107
9,CACTTTGA,0.0776
10,AATGCGCG,0.0754
11,CGTGTATA,0.0906
12,AGCATTGA,0.0777
13,ATCATATC,0.0861
14,ATTGTTAA,0.0765
15,AGTGTCAT,0.0822
16,CATGCGAC,0.109
17,CTTGAGTC,0.0726
18,GTGGAATA,0.0822
19,CAACATGG,0.0932
20,AACATGGG,0.0935
21,ACACATCT,0.0851
22,CCCCATGA,0.0895
23,CACATGGC,0.199
24,TCAGGCAA,0.0718
25,AAGGCATG,0.0988

row,Sequence,binding signal [normalized occupancy]
1,AGTCACAG,0.0732
2,CAACGTTA,0.0767
3,ACACGAGA,0.0977
4,AGGTGGCA,0.082
5,ATACATGC,0.104
6,AAATGCGC,0.0749
7,ATGCATCA,0.0872
8,GCATGGAC,0.0979
9,GAACTAAC,0.0734
10,AAGCAGTA,0.0725
11,CGTTTAGA,0.0747
12,ACACACGC,0.103
13,AGTGCATA,0.0847
14,CACACATC,0.0888
15,CATGGAGG,0.0891
16,GGAGACAA,0.0754
17,CAGCACGA,0.0909
18,CATACACG,0.097
19,CCGCGTAC,0.0726
20,GTGTTAAA,0.0743
21,TAGCATGA,0.0921
22,GACGCGTC,0.0757
23,ACACGCGC,0.112
24,CACGCGCA,0.135
25,AGCAATTC,0.0722

row,Sequence,binding signal [normalized occupancy]
1,ACCACGCG,0.187
2,ACATCGTC,0.0753
3,CATACATA,0.0846
4,CCGCTTAC,0.0724
5,ATAACACA,0.0874
6,GGACCCCA,0.0794
7,TGCTAGCA,0.0864
8,GGGCTGTA,0.0762
9,GTACGGGA,0.0747
10,CAAGTGTC,0.0772
11,ATGCATGG,0.0969
12,GACATTAC,0.0843
13,AGTCATGC,0.096
14,GTGAGGGA,0.0752
15,GGCATGCA,0.109
16,CACACGTC,0.0858
17,AACACAGC,0.0787
18,ACGCATGA,0.102
19,GCACGTGA,0.36
20,ACGTGTAA,0.1
21,TACATGCA,0.0895
22,GCGTGAGC,0.091
23,ACGTGTAT,0.117
24,TCGTAAAA,0.0794
25,ACCACGGA,0.0736

row,Sequence,binding signal [normalized occupancy]
1,AGTGCACG,0.0853
2,GAGACCCA,0.0745
3,ATGCAATG,0.08
4,CGCGTGCC,0.118
5,CTTGCACA,0.0801
6,CGTATGCC,0.0784
7,ATATGGCG,0.0846
8,GAACACAC,0.0767
9,ACGCACCT,0.0799
10,CGCGTTTC,0.0778
11,GAAACGCC,0.0758
12,ATGCATTC,0.0908
13,GACCTTAC,0.0765
14,CATTAGCG,0.0779
15,ACATGCCC,0.099
16,TCAAATAA,0.0786
17,AGCGCACG,0.0877
18,AGATGTAT,0.0832
19,TAACCACA,0.0809
20,CAATGTGA,0.0948
21,ATGCATAG,0.0814
22,ATGCGTGA,0.0965
23,CGATGATA,0.0772
